Screens: PubChem BioAssay, National Center for Advancing Translational Sciences (NCATS)
Sfp inh = qHTS Assay for Inhibitors of Bacillus subtilis Sfp phosphopantetheinyl transferase (PPTase); Potency, µM, hits mostly inhibitors; 4'-phosphopantetheinyl transferase ffp (Bacillus subtilis), Q9F4F7; AID 1490, 2009; 3.5% of 310,000 active; Biochemical Sfp PPTase activity, qHTS;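 note: the enzyme is Sfp with the accession as filed and its product quenches rhodamine fluorescence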
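With Hepes-Na pH 7.6 buffer containing 10 mM MgCl2, Sfp (15 nM) modified BHQ-2-YbbR (12.5 uM) using rhodamine-CoA (5 uM). Two reads 30 minutes apart at 525/598 nm yielded each well's rate.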
CCT chaperon mod = High-Throughput Screening for Modulators of Cytosolic Chaperonin Activity; purified chaperonin ATPase assay, HTRF ADP detection, 30 min; activity change, % (concentration not given with the values), hits read low; 0.3% of 360,000 active; AID 651819, 2012; in the data active = activity change below about -30%
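First, chaperonin was dispensed at 40 nM or 20 nM final depending on batch activity. Next, compounds were pinned at 76 uM and ATP added at 10 uM. After 30 min at 37 °C, ADP detection reagents ran 30 min at ambient temperature.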
MmCpn inh = Inhibitors of TCP-1 ring complex (TRiC) of Methanococcus maripaludis (MmCpn): qHTS; Chaperonin Mm-Cpn (Methanococcus maripaludis); purified Mm-Cpn ATPase, ADP Transcreener TR-FRET; Potency, µM (series often up to 76.9 µM), usual class: inhibitors; 0.031% of 330,000 active; note: nearly all actives have a fitted effect of over 80% in size
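Quantitative HTS used 25 nM Mm-CPN and 10 uM ATP in magnesium/KCl Tris buffer, pH 7.4, with 1 mM DTT. Hydrolysis ran 30 min at 37°C; ADP was read by HTRF.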
PLK1 PBD block = qHTS for Inhibitors of PLK1-PDB (polo-like kinase 1 - polo-box domain): Primary Screen. Plk1 PBD binding of FITC phosphopeptide, fluorescence polarization. AID 720504, 2013. 2.8% of 360,000 active. Serine/threonine-protein kinase PLK1 (Homo sapiens), P53350. Potency, µM, most hits filed as inhibitors; note: series mostly up to about 57 µM; nearly all actives have a fitted effect of over 65% in size
VDR inh = Inhibitors of the vitamin D receptor (VDR): qHTS. Vitamin D3 receptor (Homo sapiens), P11473. VDR-SRC2-3 peptide fluorescence polarization, 2 h. Potency, µM, actives largely listed as inhibitors. 0.93% of 400,000 active
Target sequence (P11473 whole entry, looked up): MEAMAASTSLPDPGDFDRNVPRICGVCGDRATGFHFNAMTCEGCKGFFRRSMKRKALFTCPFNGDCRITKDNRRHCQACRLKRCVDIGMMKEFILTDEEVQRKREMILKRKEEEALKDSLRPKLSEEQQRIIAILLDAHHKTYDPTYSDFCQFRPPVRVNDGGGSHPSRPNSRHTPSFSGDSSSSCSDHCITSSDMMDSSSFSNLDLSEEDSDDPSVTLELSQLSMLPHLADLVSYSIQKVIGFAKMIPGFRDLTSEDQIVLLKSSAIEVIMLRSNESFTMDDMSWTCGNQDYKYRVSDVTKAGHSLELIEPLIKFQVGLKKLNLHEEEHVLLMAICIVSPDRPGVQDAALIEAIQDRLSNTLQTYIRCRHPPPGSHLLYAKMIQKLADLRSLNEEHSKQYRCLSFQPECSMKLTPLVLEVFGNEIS
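The screen uses fluorescence polarization to detect compounds that interfere with recruitment of the SRC2-3 coactivator peptide to VDR; plates are read after 2 h at room temperature.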
G9a block = qHTS Assay for Inhibitors of Histone Lysine Methyltransferase G9a | Histone-lysine N-methyltransferase EHMT2 (Homo sapiens), Q96KQ7 | G9a H3K9 monomethylation, AlphaScreen, 2 h | Potency, µM (titrated, usually from 102 µM), most hits filed as inhibitors | 8.8% of 350,000 active; note: nearly all actives have a fitted effect of over 75% in size
Target sequence (Q96KQ7 913-1193 limits assumed): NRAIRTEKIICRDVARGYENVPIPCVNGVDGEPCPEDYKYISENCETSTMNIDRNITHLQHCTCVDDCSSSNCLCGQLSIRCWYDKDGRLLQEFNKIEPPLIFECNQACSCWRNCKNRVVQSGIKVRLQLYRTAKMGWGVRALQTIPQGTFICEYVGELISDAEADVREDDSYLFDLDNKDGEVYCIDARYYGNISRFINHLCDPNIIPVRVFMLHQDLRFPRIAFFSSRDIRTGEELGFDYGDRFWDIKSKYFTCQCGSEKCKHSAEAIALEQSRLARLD
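Step 1: enzyme (final 20 nM) with compound, 15 min RT. Step 2: substrate peptide 500 nM and SAM 20 uM, 2 h RT. Step 3: anti-H3K9me1 antibody and AlphaScreen beads, 10 min, then plate read.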
Hits are given with their value; – = inactive; ? = inconclusive; · = not tested or not shown; ! = a repeat was not active; [ ] = another dose, or the depositor's remark. Shown are actives, neighbours in structure and some others; about 10% of the full set was active somewhere. Unless noted, calls come from the whole dose curve; as a rule, active = well fitted curve in the direction sought with a large enough effect; inconclusive = small, poorly fitted or top-dose-only effect, or another doubt; inactive = no such curve, though single readings can be large; an effect the other way counts as inactive or inconclusive.

SMILES	Sfp inh	CCT chaperon mod	MmCpn inh	PLK1 PBD block	VDR inh	G9a block
COc1ccccc1C(=O)NCC(=O)NNc1ncnc(N)c1[N+](=O)[O-]	7.1µM	·	–	·	·	–
COC(=O)c1ccc(NC(=O)c2c(NCc3ccc(C)o3)sc3c2CCCC3)cc1	·	·	·	·	–	?
O=C(O)CC1Sc2ccccc2NC1=O (configuration not stated)	–	–	–	–	–	?
C[C@@]12CC[C@@H]3c4ccc(O)cc4CC[C@H]3[C@H]1C[C@@H](O)[C@H]2O	–	·	·	·	–	–[21.5 µM]
CCN(CC(=O)NCc1ccccn1)S(=O)(=O)c1ccc(Cl)cc1	?	–	–	27µM	?	13µM
C=CCNC(=O)N1CCc2nc(COc3ccccc3)c3c(c2C1)CO[C@@H](C)C3	–	·	·	·	·	·
CCOc1ccc(OCCC(=O)N(CC(=O)Nc2ccccc2C(F)(F)F)Cc2ccco2)cc1	·	–	–	–	–	44.7µM
CC(=O)N/C(=C\c1ccc(F)cc1)C(=O)NC(C(=O)O)C(C)C (configuration not stated)	–	–	–	–	–	56.2µM
O=C(CSc1nc2ccccc2s1)c1cc2ccccc2o1	?	-63	·	–	–	–
O=C(C[n+]1cccc(CNC(=O)c2ccc(OC(F)F)cc2)c1)Nc1ccc(F)cc1	–	–	–	–	–	–
Cc1ccc(C(=O)N2CCN(c3ccc(F)cc3)CC2)cc1S(=O)(=O)N1CCCCC1	–	–	–	–	–	–
O=C(CN1CCN(c2ccccn2)CC1)N1c2ccccc2CCc2ccccc21	–	–	–	–	–	8.91µM
C=C(C)C(=O)/C=C/c1ccc(Br)cc1	–	·	·	·	18µM	·
Cc1nc2cccnc2n1-c1cccc(C(=O)N2CCN(c3cccc(Cl)c3)CC2)c1	·	·	·	·	–	–
Cc1noc(C)c1COC(=O)c1cc2c3ccccc3n(C)c2s1	?	–	?	–	–	40µM
CCOc1cc([N+](=O)[O-])cc(/C=C2/NC(=O)N(Cc3ccccc3F)C2=O)c1O	–	–	–	–	–	22.4µM
COc1ccc(S(=O)(=O)N2CCC(N3CCN(c4ccccc4OC)CC3)CC2)cc1	?	–	–	–	–	3.16µM
Cc1ccc(S(=O)(=O)c2c(N)n(-c3ccccc3)c3nc4ccccc4nc23)cc1	–	-35	–	–	–	–
Cc1cc(C(=O)N/N=C/c2ccc(O)c(O)c2O)c(C)n1-c1ccccc1	8.9µM	–	–	6.7µM	–	10µM
Cc1nn(-c2ccc(F)cc2)c(Cl)c1/C=N/NC(=O)c1cccs1	–	–	–	–	–	–
C/C(=N\Nc1cc(C(F)(F)F)ccc1Cl)c1ccccc1O	–	–	–	–	–	–
Cc1ccc(S(=O)(=O)/C=C2\NC(=O)CS2)cc1	–	–	–	?	–	?
COc1ccccc1N1CCN(C(=O)Cn2cnc3onc(-c4ccc(F)cc4)c3c2=O)CC1	·	·	·	·	–	–
COc1cc(/C=C(\C#N)C(=O)Nc2cccc(C(=O)O)c2)ccc1OCc1ccc(C)cc1	–	–	–	?	?	?
Cc1c(Br)c(-c2n[nH]c(=S)n2Cc2ccco2)nn1C	–	–	–	–	–	10µM
SMILES	Sfp inh	CCT chaperon mod	MmCpn inh	PLK1 PBD block	VDR inh	G9a block
CC(C)(C)C1CCc2c(sc(NC(=O)c3cc4ccccc4c(=O)o3)c2C(N)=O)C1 (configuration not stated)	·	·	·	·	–	10µM
O=C(Nc1ccc(N2CCOCC2)cc1)c1cccc(-n2cnnc2)c1	–	–	–	–	–	45µM
Cc1ccc(Cl)cc1-n1c(=O)c2sc3ccccc3c2n(CC(=O)NC2CCCCC2)c1=O	·	·	·	·	–	–
O=C(Nc1ccccc1N1CCN(C(=O)c2ccccc2)CC1)c1cc(Br)ccc1Cl	–	–	–	–	–	–[0.501 µM]
Cc1cccc(C(=O)Nc2cccc(C(=O)OCc3cc(=O)n4c5c(sc4n3)CCCC5)c2)c1	·	·	·	·	–	–
O=[N+]([O-])c1c(NCCO)cc(N2CCCCCC2)c2nonc12	–	–	–	–	–	–
Cc1cccc(Cc2c(C)nc3nc(SCC(=O)NC4CCCCC4)nn3c2C)c1	·	·	·	·	–	–
CCCC1=Nc2cc(C(=O)NC3CCCCC3)ccc2Sc2ccc(C)cc21	·	·	·	·	–	–
COCCNC(=O)c1nc2c(nnn2Cc2cc(C)ccc2C)c(=O)[nH]1	?	–	–	–	–	11.2µM
Clc1ccc(-c2nnc3sc(Cc4cccs4)nn23)cc1	–	–	–	–	–	35µM
CCCSc1ncc(Cl)c(C(=O)Nc2sc(C(C)=O)c(C)c2C(=O)OCC)n1	·	·	·	·	–	–
O=C1C=C(NC2=CC3OC(c4ccccc4)OCC3OC2=O)CCC1 (configuration not stated)	–	–	–	–	79µM	–
COc1ccc(Cl)cc1NC(=O)CN(C)C(=O)c1ccc(N2CCCCCC2)c([N+](=O)[O-])c1	·	–	–	–	–	22µM
CCCNC(=O)COC(=O)c1c2c(nc3ccccc13)CCC2	–	–	–	–	–	40µM
O=C(CSc1n[nH]c(-c2ccccc2Cl)n1)N1CCN(c2ccccc2)CC1	·	·	·	·	–	–
COc1ccc(S(=O)(=O)Nc2cc(C)c(O)cc2C(C)C)cc1	–	–	–	–	–	25µM
O=C1C=CC(=O)N1Cc1ccccc1	18µM	–	–	4.7µM	16µM	1.8µM
O=C(NCCc1ccccc1)c1ccc(Cn2c(SCc3ccccc3F)nc3cccnc32)cc1	·	·	·	·	–	–
Cc1c(NC(=O)c2cccc(NC(=O)COc3ccc(C#N)cc3)c2)c(=O)n(-c2ccccc2)n1C	·	–	–	–	–	–[0.501 µM]
CC1=C(C(=O)OCc2ccccc2)C(c2ccc3ccccc3c2)NC(=O)N1CCCCCC(=O)O (configuration not stated)	–	–	–	–	–	?
CN1/C(=C/C(=O)c2nc(S(C)(=O)=O)ncc2Cl)C(C)(C)c2ccccc21	–	–	–	?	50.1µM	?
Cc1ccc(C)c(S(=O)(=O)N2CCN(C(=O)Cc3ccccc3)CC2)c1	·	–	–	–	–	–[0.501 µM]
Cc1ccc(NC(=S)NCC23C=CC(O2)C2C(=O)N(c4ccc(C)cc4)C(=O)C23)cc1 (configuration not stated)	35.5µM	–	–	–	?	7.94µM
CC(=O)Nc1nonc1-c1nnc(SCC(=O)Nc2cc(Cl)ccc2C)n1C	·	·	·	·	–	–
Cc1ccc2[nH]c(=O)c(CN(CCCO)Cc3nnnn3Cc3ccco3)cc2c1	·	·	·	·	–	·
S=C1NCCNC(=S)NCCOCCOCCN1	–	–	–	27µM	–	–
Cn1c(=O)c(=O)n(C)c2cc([N+](=O)[O-])c([N+](=O)[O-])cc21	–	-32.5	–	–	–	?
Brc1ccc(-c2nn3c(-c4ccco4)nnc3s2)o1	20µM	–	?	?	–	14.1µM
Cn1c(-c2sc3cc(C(F)(F)F)cnc3c2-c2cccnc2)n[nH]c1=S	–	–	–	23.8µM	–	3.55µM
COc1cc(/C=N/NC(=O)c2nonc2C)ccc1O	–	–	–	–	–	–
